For the assay, the target named is UCHL1, P09936. The experiment in a line: median log2 fold change of GCK-ALFA target abundance (FLAG IP / Myc IP barcode read proportion) (log2 ratio); each designed protein is fused to an ALFA-tag nanobody in HEK293 cells to bring the named protein to FLAG-tagged glucokinase (GCK); Myc marks an untargeted standard; higher = target protein stabilised (more abundant). Particulars: target protein: 3xFLAG-MCP-GCK-ALFA reporter; HEK293 landing pad (RPLP). The procedure, abridged: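 Binders fused to an ALFA nanobody were recombined as a library into HEK293 landing-pad cells, which were induced with 2 μg mL^−1 doxycycline and then transfected to express a FLAG-tagged target and a Myc-tagged standard. After 48 h, circular RNA barcodes recovered by anti-FLAG and anti-Myc immunoprecipitation of lysates were reverse transcribed, amplified and sequenced. Each binder's target abundance is the median log2 ratio of FLAG to Myc barcode read proportions, from barcodes present at ≥10^−7 in both replicates, binders carrying ≥3 barcodes per replicate, a 10^−6 pseudocount and pooled replicates.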
Sequence of UCHL1, P09936 (P09936 whole entry, looked up, the tested form may be a part): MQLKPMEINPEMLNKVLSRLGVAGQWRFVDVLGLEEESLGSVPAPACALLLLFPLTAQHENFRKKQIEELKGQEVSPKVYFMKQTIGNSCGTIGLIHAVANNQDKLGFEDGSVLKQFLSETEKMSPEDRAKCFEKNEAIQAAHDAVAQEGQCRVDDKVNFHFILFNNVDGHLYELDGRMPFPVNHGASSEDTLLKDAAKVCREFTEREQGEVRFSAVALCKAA

B1: uchl1_2_7524 (protein)
chain: KTVFVGALVTLEAEDKETGKVYRYRRNLIGTESAIEALAKEVKELVLNFKEAVGLPVKATVHIVASREEVLKKAVEEFEKMAKELAKEGIEVEITSELTK
Regarding B1, the “median log2 fold change” value is -0.455.

B2: uchl1_2_7519 (protein)
chain: KTVIVGVLVDMRAYDPETGREYRARHTLIGTETAIEAMVEEIRERILAFRDDVGVPVEVDLHIVSSREEVARRLEALLKEMAAELAPEGVTVRISVTVTK
As for B2, the “median log2 fold change” value was -0.204.

B3: uchl1_2_7540 (protein)
chain: KSVFVGVLVTLRSYDEATGKEYVSRRTLIGTEDSIEALAEEVAELIRAFYEQTGVPVQADVTIVSSSREVAERLAEALRAREAELRAEGVDVTLTITVRV
Turning to B3, the “median log2 fold change” value is -0.377.

B4: uchl1_2_7521 (protein)
chain: KAEFVGVLVDMTSTDPETGKTYRYRRNYIGTASAIPAMMAEVERDVLNFQENVGLPVDVALHIVASTEAALEAARAEAKKMAARLAAKGAKVTITGEVAK
For B4, the “median log2 fold change” value is -1.03.

B5: uchl1_2_7547 (protein)
chain: KTEFVGVLVTITSVNPETGETFVARRTLIGTASSIEAMAKEIKELALAFKADTKGDTTVDVEVVVSSKEVAEKAKKALEELKKELEAEGIKFNYKITVVE
On to B5, for which the “median log2 fold change” value is -0.0935.

B6: uchl1_2_7545 (protein)
chain: KTKFVGVLVTLRSYDPETGREYVSRRTLIGTEEAVEAMAEEIAELIRRFHDRTGVPVDVDVTIYSSSKEVAEELKKKLEEEVKKLKAEGIDVTLTVTLKV
As to B6, the “median log2 fold change” value was determined as 0.0138.

B7: uchl1_2_7535 (protein)
chain: KTKFVGVLVTLTATDAETGEVKTSRRTFIGTEDSVEALADEVKDYILDYKKDSGKAVKADIKIYSTDEEVVKKLEALLKEKEPELKAAGIEVNITGEVVK
B7: the “median log2 fold change” value was -0.112.

B8: uchl1_2_7550 (protein)
chain: EPRFVGVLVTVTSTNPETGEVFRSRRNFIGTADAVAAMMAEVEEYVLRFKEVNGGAVAVDLHVVVSTEEDAARARAEAAKLAARLAAEGITATVTVTVVE
On to B8, for which the “median log2 fold change” value was -0.0947.

B9: uchl1_2_7542 (protein)
chain: KPKFIGLKVTLTSYDEKTGKTYKATRTLIGTESGIEAMAKEVGELVRTFYDATGVPVKVDVTIVSSDEEVAKKLEEALRKMEEELKKEGVPVELNIKKEV
For B9, the “median log2 fold change” value is -0.0683.

B10: uchl1_2_7529 (protein)
chain: KTQFVGALVTMTATDPKTGKTYRARRILIGTADGIPAMMEEIEELALEFQKQTGVPVTVNVTVHVSKEEVAEEVKKKLEELKKRLAEKGITFTYEVIVHK
On to B10, for which the “median log2 fold change” value was -0.784.

B11: uchl1_2_7552 (protein)
chain: KTQFVGVLVTITSTNPETGEVKTVRKTLIGTEEGIEAMAKEILEMALEFKEQTKGPVEVKVEVVVSTEETAKKMEEELKKLEEELKKEGIKVEVEVKVVK
In the case of B11, the “median log2 fold change” value was 0.325.

B12: uchl1_2_7520 (protein)
chain: KARFVGVLVDMTSTDPETGKTYRSRRNYIGTESAIPAMMAEVKEDVLNFQKNVGLPVKVDLHIVADTQEALDAAKAEAEKMAAELAKEGATVTISGEVAE
On to B12, for which the “median log2 fold change” value was -1.27.

B13: uchl1_2_7533 (protein)
chain: KTVFVGVRVTITSRNPETGEVRRAVRTFIFTESSLEALTEEIRELALAFKADHGGATTVRIEAVATREEVAERLRELLERLAEELAAEGIEVEIEVTVVK
For B13, the “median log2 fold change” value was -0.457.

B14: uchl1_2_7538 (protein)
chain: KTRFVGVLVKITAKDEKTGKVYRARRTLIGTASGIPAMAEEVERLVLEFQERTGVPVRVEVHVYASDEETAELARREFERMAERLAEHGIEVTVTVTVVE
Consider B14, for which the “median log2 fold change” value is -0.55.

B15: uchl1_2_7544 (protein)
chain: KTKFVGVKVTLTSYDEKTGKEYKSTHTLIGTEEAVEAMAKEIAELIRTFYDATGVPVKVDVTIYSSSEEVAEKLEKELKKEVEKLKKEGIDVTLTITKKV
Regarding B15, the “median log2 fold change” value is -0.358.

B16: uchl1_2_7525 (protein)
chain: KTVFVGALLTLTSVDEETGEVYRYRRTLIGTASAIEALAREVEELVLNFRDDVGLPVDAEVHLVASDEETLRRAREAFEKMAERLAEEGITVTITSEVAR
Consider B16, for which the “median log2 fold change” value is 0.0632.

B17: uchl1_2_7530 (protein)
chain: KAEFVGALLTLTARDAETGETFRSRRTLIGTADAIEALMAEIEELALRFQADVGVPVTADIHVVVSNEETAERVREALARMAERLAAEGITVNVTVTVVR
B17: the “median log2 fold change” value is -0.378.

B18: uchl1_2_7536 (protein)
chain: KTKFVGARVEIEAVDPETGKRYRSRRTLIGTASAIEAMAEEVRRLVLAFKEDVKAPVTVRVTVYASDEETAAKARAAFERMAAELAAEGITVEVEVVLVK
Take B18: the “median log2 fold change” value is -0.837.

B19: uchl1_2_7553 (protein)
chain: KTKFVGVLVTIRAVNPETGKEYRSRRTLIGTADAIEALAEEVYELVLRFKEATGAPVEVDVRVYVSDEETAERAREAFKKLEERLKAEGVKARVEVTVVK
Consider B19, for which the “median log2 fold change” value is -0.615.

B20: uchl1_2_7551 (protein)
chain: KSVFVGVLVTIRATDAATGETLVSRRTLIGTESSIKKLAEEVKELVLEFKARTGGPVEVDITVYSSKEEVAKKAKEEFEKLKKELAAEGVTANVNVILSK
Turning to B20, the “median log2 fold change” value is -0.159.

B21: uchl1_2_7541 (protein)
chain: KTKFIGVLVTLTSYDAATGRTYRARRTLIGTESGIEAMAAEVAELVRTFHDATGQPVAVDVRIVSSDEAVAEALEAALKAAEAALKAEGVDVTLTITKDV
Consider B21, for which the “median log2 fold change” value was -0.304.

B22: uchl1_2_7543 (protein)
chain: KPVFVGVLLELEARDEATGRVYRARRTLIGTEDGIEAMAEEVRRLVREFWEATGVPVRARVTIVSTREEVAERLRRALEAAHEELRAEGIDVTLEITVRV
As for B22, the “median log2 fold change” value came out at 0.327.

B23: uchl1_2_7531 (protein)
chain: KKKTQFVGVLVTVRATRDGRELVARRTFIATESSIDALMAEVERYVRDFVAAAGTPARVAIRAVVSTEETGARVAAALAALAERLAPLAEEIEVTVEVRR
For the molecule B23, the “median log2 fold change” value was -0.524.

B24: uchl1_2_7537 (protein)
chain: KTRFVGVKVDIEARNEETGEVFRARRTLIGTADSIPAMAEEVERLVLEFQRRTGVPVRVEVHVYASDEETARLAREEFEKMAERLRKEGIEVRVEVTVVE
B24: the “median log2 fold change” value is -0.302.

B25: uchl1_2_7549 (protein)
chain: EPQFVGVLVTVTSTNPETGKVYKSRRNFIGTADAIPALFKEVLEYVLTFKEANGGKTKVKLEIVVSTKEVAEKAKKEAEKLKKELAKEGIEAEVKITVVE
For the molecule B25, the “median log2 fold change” value was -0.1.

B26: uchl1_2_7539 (protein)
chain: KTKFVGALVEITAKDEKTGKVYRSRRTLIGTESAIEAMAKEIKELVLNFKEETGVPVEVKVTVYAENKETAEKMKKELEKMAKELAKEGIKVEIEVKLVE
Take B26: the “median log2 fold change” value was -0.811.

B27: uchl1_2_7546 (protein)
chain: KTQFVGALVKMEAYDEETGKTYKSTRTLIGTADAIEKMAEEIYELALNFKDTVGVPVKVKVDVVVASEETKKKAEAALKKMKEKLKKEGIEVEVKVTVVE
In the case of B27, the “median log2 fold change” value is -1.13.

B28: uchl1_2_7534 (protein)
chain: KTVFVGVKVTVTVTDPATGKTTTTTRTFIGTADSVDALADAVTDYILRVKADSKADVAAAVTVYSTDKAVVDRAVAALNARVPELAAAGVTVTVTGTVVK
For B28, the “median log2 fold change” value worked out at 0.287.

B29: uchl1_2_7532 (protein)
chain: ESVFVGVLVTITSRNEATGETKVARRTLIALESNIEALMEEVKELVLAFKEEHGGKTEVKIEVYATREEVAKRAREVAEKMKEELEAAGIDATVEVKLVK
B29: the “median log2 fold change” value was -0.231.

B30: uchl1_2_7526 (protein)
chain: KTKFVGVLVTLTSYNEETGKTYVSRRTLILSESGIEKLSEEILELVDRFKQVNGDNIKVKIHVVSTDEEALEKAKEKVEEAKEELEKRGVEVEVEYELVK
As to B30, the “median log2 fold change” value is -0.696.

B31: uchl1_2_7548 (protein)
chain: KAEFVGALVTITSTNPETGEVRVARRTLIGLASDIDALMEEIERLVLDFQADTGGATRVRIRIVVSSEEVAERARAAAEEMKARLAAEGIEVEVEIEVVE
B31: the “median log2 fold change” value was -0.489.

B32: uchl1_2_7527 (protein)
chain: KSKFVGVKVTLTAYNEETGKTYVSTRTLILSESGIENLSKEILDLVERFKQVNGDNIEVDIKAVSTDEEALEKAKKELEKAKKELEAKGVKVNITYELVK
With B32, the “median log2 fold change” value was -0.63.

Source of the values: the supplement of paper PMC12632987.
